PubChem BioAssay (NCI)
The panel holds about 83,000 compounds, 20% with a hit somewhere; the sample as a whole holds those more often.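 Step 1: grow cells in 96-well plates. Step 2: add test compound at a single concentration. Step 3: incubate 48 h. Step 4: record percent growth.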 Values without a mark were called inactive. The source made the active and inactive calls.

These compounds were tested on NCI-H460 lung (assay: NCI-60 one-dose screen, 48 h (100 = growth as untreated, 0 = no growth, -100 = all killed)). Conditions: 10 µM unless noted.
Description: Growth inhibition of the NCI-H460 human Non-Small Cell Lung tumor cell line is measured as a screen for anti-cancer activity. Cells are grown in 96 well plates and exposed to the test compound for 48 hours. Compounds are tested at a single concentration, which is 10^-5 M for most compounds. The reported endpoint is percent growth (GI% or GIPRCNT), where numbers from 0 - 100% represent growth inhibition, and numbers from -100% - 0 represent cell death. For example, a value of 40 represents 60% growth inhibition. A value of 0 means no net growth occurred over the course of the experiment. A value of -40 indicates 40% of cells at the beginning of the experiment died by the end of the experiment. A value of -100 means all cells are dead at the end of the experiment.
NCI-60 Human Tumor Cell Lines Screen was performed using the standard one-dose NCI protocol, which is described in more detail at https://dtp.cancer.gov/discovery_development/nci-60/default.htm.
Compounds with GIPRCNT values below 10 were considered active. Activity score was based on GIPRCNT using the following formula: […]
Score is 0 for GIPRCNT values of 100 or above, 50 for GIPRCNT values of 0, and 100 for GIPRCNT values of -100.
`N#CCCN=Nc1c(O)[nH]c2ccc([N+](=O)[O-])cc12` was tested, and the growth was 102%. For `Cc1ccc(C2=NN3C(C2)c2cc(Br)ccc2OC32CCN(Cc3ccccc3)CC2)o1` (stereo not given), the growth was 98%. `O=C(COc1ccc(-c2nc3cc(Cl)c(Cl)cc3[nH]2)cc1)N=Nc1c(O)[nH]c2ccccc12` was tested, and the growth was -69.6% (active). For `CSc1nc(NCc2ccccc2)c(C#N)c(-c2cccc([N+](=O)[O-])c2)n1`, the growth was 97%. With `Cc1cc(N2CCSCC2)nc(NC2CCCC(Nc3ccnc4cc(Cl)ccc34)C2)n1` (stereo not given) the growth was -11.2% (active). In the case of `COc1ccc2c(c1)C(=O)/C(=C/c1cccnc1)CC2`, the growth is reported as 105%. Work on `COc1ccc2c(c1)CC/C(=C\c1cncc(Br)c1)C2=O` yielded a growth of 103%. Work on `NS(=O)(=O)c1ccc(CN=C2NC(=O)S/C2=C\c2ccc(Br)cc2)cc1` yielded a growth of 101%. For `Cc1cc(C)nc(SC2=C(Nc3cccc(Cl)c3)C(=O)N(Cc3ccccc3)C2=O)n1`, the growth was 62.5% [30 µM]. For `COc1nc2c(c(=O)n1C)CN(Cc1ccccc1)C=N2`, the growth was 116%. With `CC(=O)O[C@H]1CC[C@]2(C)[C@H]3CC=C4[C@@H]5CC(C)(C)CC[C@]5(C(=O)NCCNCCN)CC[C@@]4(C)[C@]3(C)CC[C@H]2C1(C)C` the growth was -69.8% (active). `CC(C)(C)c1cc(C(C)(C)C)cc(S(=O)(=O)Nc2cc3ccccc3cc2C(=O)NCCN)c1` was tested, and the growth was -20.3% (active). `COc1ccc2nc(NC(=O)CSc3nnc4n3S(=O)(=O)c3ccccc3N4c3ccccc3)sc2c1` showed a growth of 104%. For `COC(=O)[C@@H]1CCCN1C(=O)[C@@H]1CCCN1C(=O)[C@H](Cc1ccccc1)NC(=S)Nc1cc(C(F)(F)F)cc(C(F)(F)F)c1`, the growth was 84.8%. Work on `COc1cccc(-c2nc3sccn3c2-c2ccnc(NCCCNS(=O)(=O)c3cccc(Cl)c3)c2)c1` yielded a growth of 64.8%. Work on `Brc1ccc(-c2csc(Nc3ccccn3)n2)cc1` yielded a growth of 91.5%. Work on `Cn1c(=O)[nH]c(=O)c2nc(CCC(=O)NCCC(=O)O)c(=O)[nH]c21` yielded a growth of 103%. `O=C(Cn1cccc(Nc2ccccc2)c1=O)Nc1ccccc1` showed a growth of 106%. `COc1cc2c(cc1-c1c(C)noc1C)ncc1nc(C3CCOCC3)n([C@H](C)COC(F)F)c12` gave a growth of 59.2%. `CC(C)C[C@@H](NC(=O)[C@@H](Cc1ccccc1)NC(=O)c1cnccn1)B1Oc2ccc(C[C@H](NC(=O)[C@H](Cc3ccc4c(c3)OB([C@@H](CC(C)C)NC(=O)[C@@H](Cc3ccccc3)NC(=O)c3cnccn3)O4)NC(=O)[C@@H](N)CC3CCC4OB([C@@H](CC(C)C)NC(=O)[C@@H](CC5CCCCC5)NC(=O)C5CNCCN5)OC4C3)C(=O)NCCCC[C@@H]3NC(=O)[C@@H](Cc4ccccc4)NC(=O)[C@H](CC(=O)O)NC(=O)CNC(=O)[C@H](CCCNC(=N)N)NC3=O)cc2O1` (stereo not given in full) was tested, and the growth was -54.8% (active). In the case of `O=C(CN1CCCCC1)Nc1ccc2oc(=O)ccc2c1`, the growth is reported as 104%. `COc1ccc(C2CC(c3ccc(Cl)cc3)=NN2/C=C2\SC(=S)N(NC(=O)Cc3ccccc3Nc3c(Cl)cccc3Cl)C2=O)cc1` (stereo not given) showed a growth of 81.8%. In the case of `COc1cccc(/C=N/NC(=O)c2ccccc2Nc2ccnc(C(F)(F)F)c2)c1O`, the growth is reported as -6.96% (active). For `COc1cccc(NC(=O)c2sc3nc(C)c(C(C)=O)cc3c2N)c1`, the growth was 10.8%. For `CCCOc1cc2ccccc2cc1C(=O)Nc1nc(NC)c2c(ccc3nccc32)[nH]1`, the growth was -78.3% (active). In the case of `Cc1cc(Nc2ccc(C)c(Cl)c2)n2nc(C(F)(F)F)nc2n1`, the growth is reported as 69%. `O=c1cc(CSc2nnc(SCc3cc(=O)oc4c3ccc3ccccc34)o2)c2ccc3ccccc3c2o1` gave a growth of 104%. `O=C(CN(C(=O)Cn1c(=O)n2nnnc2c2ccccc21)c1ccccc1C(F)(F)F)Nc1ccc(C(F)(F)F)cc1` gave a growth of 105%. For `Clc1ccc2c(NCCCCNc3nc(N4CCCCC4)nc4ccccc34)ccnc2c1`, the growth was 6.3% (active). In the case of `COc1ccc(S(=O)(=O)N2CCCCC2)cc1NC(=O)c1[nH]c(C)c2c1CCCCC2=O`, the growth is reported as 34.8%. Work on `C/C1=C\CC[C@@]2(C)O[C@H]2[C@H]2OC(=O)C(CN3CCN(CC4C(=O)O[C@H]5[C@H]4CC/C(C)=C/CC[C@@]4(C)O[C@@H]54)CC3)[C@@H]2CC1` (stereo not given in full) yielded a growth of 107%. In the case of `Cc1nn(-c2cc(=O)[nH]c3ccccc23)c(N)c1C#N`, the growth is reported as 104%. `COc1ccc(/C=C\c2cc(OC)c(OC)c(OC)c2)cc1OCC(=O)Nc1ccc2nc(C)sc2c1` showed a growth of 24.5%. For `Nc1n[nH]c2ccc([C@@H]3Nc4ccc5[nH]ncc5c4[C@H]4C5C=CC(C5)[C@@H]34)cc12` (stereo not given in full), the growth was -10.8% (active). Work on `O=c1nc2oc3ccc4ccccc4c3cc-2s1` yielded a growth of 11.1%. `CCOC(=O)c1csc(NC(=O)COc2cccc(/C=C3\CSc4ccccc4C3=O)c2)n1` was tested, and the growth was 98.4%. In the case of `O=[N+]([O-])c1ccc(Nc2nc(NCCN3CCOCC3)ncc2[N+](=O)[O-])cc1`, the growth is reported as 94.4%. Compound `C=CC(=O)Nc1cccc(Nc2nc(SC)nc(-c3cccc([N+](=O)[O-])c3)c2C#N)c1` has a growth of 40.4%. `COc1cccc(-c2nc3sccn3c2-c2ccnc(NCCNS(=O)(=O)c3ccccc3)c2)c1` gave a growth of 20%. Work on `COc1ccc(O)c(N=Nc2nccs2)c1` yielded a growth of 101%.
